Common to all, as to assay: DAPPL (digital affinity profiling via proximity ligation, sequencing); 10 mM Tris-HCl pH 7.5, 50 mM NaCl, 1 mM DTT, 4% glycerol, room temperature, 30 min; GST-TFs on glutathione beads, 16-mer random dsDNA library, 0.1% formaldehyde crosslink after washing; high values mean tight binding
Conditions in all cases: protein: recombinant; tags: N-terminal GST; dsDNA, one strand shown

For assay [1], the target named is T1, ELK1 (Homo sapiens, UniProt P19419 1-428).
T1 sequence: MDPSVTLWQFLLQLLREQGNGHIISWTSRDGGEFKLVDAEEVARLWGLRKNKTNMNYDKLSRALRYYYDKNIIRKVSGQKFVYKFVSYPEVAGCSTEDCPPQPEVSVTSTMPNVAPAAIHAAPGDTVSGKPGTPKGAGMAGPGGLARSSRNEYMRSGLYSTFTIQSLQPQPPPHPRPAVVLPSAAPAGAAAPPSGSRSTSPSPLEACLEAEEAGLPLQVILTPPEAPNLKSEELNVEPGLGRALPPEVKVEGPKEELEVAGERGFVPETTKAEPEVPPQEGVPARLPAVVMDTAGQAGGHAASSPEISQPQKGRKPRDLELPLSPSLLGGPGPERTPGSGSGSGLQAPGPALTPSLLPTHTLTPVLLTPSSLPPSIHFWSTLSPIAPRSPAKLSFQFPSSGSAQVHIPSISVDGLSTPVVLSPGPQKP
A digest of the protocol: (§1)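 Sequencing on an Illumina NextSeq500 followed washing, crosslinking with 0.1% formaldehyde, proximity ligation (BsaI/T4 ligase, 1 h, 37 °C) and PCR amplification of pools that had been incubated for 30 min at room temperature with 200 nmole of a random double-stranded 16-mer DNA library in Tris/NaCl/DTT/glycerol buffer. Each pool held DNA-barcoded human transcription factors, expressed in yeast as GST fusions and captured on glutathione beads, plus a tag-only sample. Binding signal is a hexamer's read frequency for a factor divided by its frequency in the tag-only sample.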

Assay [2] addresses T2, GABPA (Homo sapiens, UniProt Q06546 1-454).
T2 sequence: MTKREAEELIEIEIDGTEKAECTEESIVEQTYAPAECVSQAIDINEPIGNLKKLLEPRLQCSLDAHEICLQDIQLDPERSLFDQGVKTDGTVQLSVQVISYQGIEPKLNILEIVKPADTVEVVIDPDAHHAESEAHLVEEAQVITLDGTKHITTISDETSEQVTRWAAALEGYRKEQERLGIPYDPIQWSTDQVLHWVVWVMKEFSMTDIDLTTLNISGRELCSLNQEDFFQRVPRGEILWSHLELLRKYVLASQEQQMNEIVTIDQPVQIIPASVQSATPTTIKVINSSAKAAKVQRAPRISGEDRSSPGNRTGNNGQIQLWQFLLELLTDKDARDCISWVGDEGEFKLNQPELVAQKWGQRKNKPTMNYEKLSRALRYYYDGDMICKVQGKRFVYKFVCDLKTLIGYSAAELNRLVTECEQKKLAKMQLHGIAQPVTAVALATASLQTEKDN
An outline of the steps:
as §1

The target in assay [3] is T3, EHF (Homo sapiens, UniProt Q9NZC4 1-300).
T3 sequence: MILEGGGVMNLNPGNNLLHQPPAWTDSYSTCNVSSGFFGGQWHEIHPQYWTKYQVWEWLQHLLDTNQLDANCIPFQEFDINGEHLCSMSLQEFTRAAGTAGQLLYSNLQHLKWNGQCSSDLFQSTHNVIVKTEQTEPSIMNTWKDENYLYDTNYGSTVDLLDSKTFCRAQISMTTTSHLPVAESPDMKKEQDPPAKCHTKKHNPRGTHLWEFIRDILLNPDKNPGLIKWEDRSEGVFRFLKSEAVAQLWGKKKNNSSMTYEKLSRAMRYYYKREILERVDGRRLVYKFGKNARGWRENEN
A digest of the protocol:
as §1

Assay [4] concerns the target T4, ELK3 (Homo sapiens, UniProt P41970 1-407).
T4 sequence: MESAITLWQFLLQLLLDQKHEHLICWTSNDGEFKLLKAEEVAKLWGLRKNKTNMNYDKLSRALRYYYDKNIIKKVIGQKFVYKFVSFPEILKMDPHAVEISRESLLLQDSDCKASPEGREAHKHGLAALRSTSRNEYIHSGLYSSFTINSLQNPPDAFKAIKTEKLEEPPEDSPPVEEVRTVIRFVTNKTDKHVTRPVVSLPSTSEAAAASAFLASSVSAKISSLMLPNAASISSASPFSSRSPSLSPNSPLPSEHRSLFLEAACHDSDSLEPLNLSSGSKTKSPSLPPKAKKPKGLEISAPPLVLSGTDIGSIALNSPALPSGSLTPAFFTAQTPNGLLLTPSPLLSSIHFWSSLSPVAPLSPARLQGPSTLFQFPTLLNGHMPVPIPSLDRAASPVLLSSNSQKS
A digest of the protocol:
as §1

The target in assay [5] is ETV5 (Homo sapiens, UniProt P41161 1-510). An outline of the steps:
as §1

The target in assay [6] is T5, SPIC (Homo sapiens, UniProt Q8N5J4 1-248).
T5 sequence: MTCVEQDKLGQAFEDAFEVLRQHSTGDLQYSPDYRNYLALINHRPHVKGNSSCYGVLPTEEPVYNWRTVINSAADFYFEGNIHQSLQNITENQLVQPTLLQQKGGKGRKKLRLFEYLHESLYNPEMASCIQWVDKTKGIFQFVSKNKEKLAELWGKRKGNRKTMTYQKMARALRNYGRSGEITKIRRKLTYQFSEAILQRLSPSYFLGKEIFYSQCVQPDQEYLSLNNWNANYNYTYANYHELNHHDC
An outline of the steps: as §1

The target in assay [7] is T6, ELK4 (Homo sapiens, UniProt P28324-2 1-405).
T6 sequence: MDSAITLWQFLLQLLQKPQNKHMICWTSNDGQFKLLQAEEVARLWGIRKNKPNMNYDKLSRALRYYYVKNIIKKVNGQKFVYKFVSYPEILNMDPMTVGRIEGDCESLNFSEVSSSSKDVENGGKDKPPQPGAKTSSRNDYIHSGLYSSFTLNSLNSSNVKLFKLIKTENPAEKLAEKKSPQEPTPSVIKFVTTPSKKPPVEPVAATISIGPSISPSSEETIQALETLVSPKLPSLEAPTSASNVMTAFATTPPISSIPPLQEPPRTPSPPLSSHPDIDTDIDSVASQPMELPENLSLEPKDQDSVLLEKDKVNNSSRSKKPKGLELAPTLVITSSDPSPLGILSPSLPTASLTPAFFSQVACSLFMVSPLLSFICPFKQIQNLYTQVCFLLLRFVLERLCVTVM
An outline of the steps:
as §1

Assay [8] concerns the target T7, ERF (Homo sapiens, UniProt P50548 1-548).
T7 sequence: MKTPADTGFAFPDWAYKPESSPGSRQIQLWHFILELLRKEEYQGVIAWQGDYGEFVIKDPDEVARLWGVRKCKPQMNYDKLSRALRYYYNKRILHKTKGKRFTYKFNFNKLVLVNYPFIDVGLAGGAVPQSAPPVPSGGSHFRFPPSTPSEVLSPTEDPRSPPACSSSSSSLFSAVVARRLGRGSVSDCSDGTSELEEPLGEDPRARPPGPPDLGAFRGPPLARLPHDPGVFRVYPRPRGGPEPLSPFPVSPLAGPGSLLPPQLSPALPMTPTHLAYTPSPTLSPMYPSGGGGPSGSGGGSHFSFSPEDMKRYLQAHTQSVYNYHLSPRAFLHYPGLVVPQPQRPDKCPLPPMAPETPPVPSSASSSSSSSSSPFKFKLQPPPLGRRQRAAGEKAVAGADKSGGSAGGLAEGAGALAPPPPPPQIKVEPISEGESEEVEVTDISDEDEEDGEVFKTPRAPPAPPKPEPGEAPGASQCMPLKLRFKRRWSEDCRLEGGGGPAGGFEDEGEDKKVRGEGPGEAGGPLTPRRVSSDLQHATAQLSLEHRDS
A digest of the protocol: as §1

Assay [9] addresses T8, ETS2 (Homo sapiens, UniProt P15036 1-469).
T8 sequence: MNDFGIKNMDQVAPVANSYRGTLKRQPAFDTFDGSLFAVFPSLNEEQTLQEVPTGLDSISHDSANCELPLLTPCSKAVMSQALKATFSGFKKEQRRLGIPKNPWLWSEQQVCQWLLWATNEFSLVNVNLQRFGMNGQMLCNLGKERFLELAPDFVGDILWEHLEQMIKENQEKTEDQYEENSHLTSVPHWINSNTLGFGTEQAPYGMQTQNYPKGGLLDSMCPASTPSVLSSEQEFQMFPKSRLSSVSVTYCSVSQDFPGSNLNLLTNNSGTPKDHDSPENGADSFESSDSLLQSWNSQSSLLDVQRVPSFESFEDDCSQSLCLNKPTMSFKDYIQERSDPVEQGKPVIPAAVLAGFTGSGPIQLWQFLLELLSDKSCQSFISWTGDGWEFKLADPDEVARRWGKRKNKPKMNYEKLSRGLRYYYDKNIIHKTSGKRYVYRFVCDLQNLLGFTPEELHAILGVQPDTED
An outline of the steps:
as §1

Assay [10] concerns the target T9, SPDEF (Homo sapiens, UniProt O95238 1-335).
T9 sequence: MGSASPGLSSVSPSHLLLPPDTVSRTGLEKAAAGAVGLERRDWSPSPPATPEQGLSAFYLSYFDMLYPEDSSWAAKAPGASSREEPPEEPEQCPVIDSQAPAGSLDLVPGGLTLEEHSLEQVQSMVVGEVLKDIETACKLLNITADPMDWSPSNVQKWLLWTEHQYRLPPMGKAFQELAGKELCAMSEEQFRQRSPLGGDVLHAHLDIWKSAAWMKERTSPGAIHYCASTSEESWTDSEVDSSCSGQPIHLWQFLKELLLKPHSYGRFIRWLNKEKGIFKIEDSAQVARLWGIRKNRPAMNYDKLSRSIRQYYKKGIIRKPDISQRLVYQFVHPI
An outline of the steps: as §1

The target of assay [11] is T10, ETV7 (Homo sapiens, UniProt Q9Y603 1-341).
T10 sequence: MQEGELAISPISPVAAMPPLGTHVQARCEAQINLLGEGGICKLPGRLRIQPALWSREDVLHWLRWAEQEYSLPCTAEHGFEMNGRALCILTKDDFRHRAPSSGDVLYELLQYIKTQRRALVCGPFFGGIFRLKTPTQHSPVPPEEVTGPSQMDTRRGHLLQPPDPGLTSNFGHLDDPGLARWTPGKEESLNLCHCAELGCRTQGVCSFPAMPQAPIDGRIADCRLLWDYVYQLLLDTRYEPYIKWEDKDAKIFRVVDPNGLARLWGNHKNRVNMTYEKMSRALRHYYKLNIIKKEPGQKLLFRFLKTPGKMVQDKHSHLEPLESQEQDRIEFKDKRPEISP
An outline of the steps:
as §1

ETV5, sequence (P41161 whole entry): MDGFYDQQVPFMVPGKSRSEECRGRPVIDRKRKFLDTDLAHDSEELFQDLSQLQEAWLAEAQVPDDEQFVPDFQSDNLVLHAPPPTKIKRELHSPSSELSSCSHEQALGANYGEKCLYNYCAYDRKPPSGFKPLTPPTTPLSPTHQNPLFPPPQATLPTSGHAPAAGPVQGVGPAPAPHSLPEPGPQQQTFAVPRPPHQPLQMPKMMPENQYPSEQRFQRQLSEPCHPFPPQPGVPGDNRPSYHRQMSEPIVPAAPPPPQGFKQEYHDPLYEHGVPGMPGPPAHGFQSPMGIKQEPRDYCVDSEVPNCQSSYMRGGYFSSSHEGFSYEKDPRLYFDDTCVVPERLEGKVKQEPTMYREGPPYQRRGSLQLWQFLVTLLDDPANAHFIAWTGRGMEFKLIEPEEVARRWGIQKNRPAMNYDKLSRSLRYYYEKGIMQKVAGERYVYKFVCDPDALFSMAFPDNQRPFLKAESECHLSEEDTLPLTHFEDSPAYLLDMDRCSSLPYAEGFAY

As for ATAGGG, the binding signal in [1] was 1.01 fold enrichment (6-mer frequency, TF over GST control); in [2], 1.03 fold enrichment (6-mer frequency, TF over GST control); in assay [3], 1.01 fold enrichment (6-mer frequency, TF over GST control); in [4], 1.06 fold enrichment (6-mer frequency, TF over GST control); in assay [5] it was 1.03 fold enrichment (6-mer frequency, TF over GST control); in [6], 1.08 fold enrichment (6-mer frequency, TF over GST control). Also, the binding signal in [7] was 1.06 fold enrichment (6-mer frequency, TF over GST control); in assay [8], 1.14 fold enrichment (6-mer frequency, TF over GST control); in assay [9], 1.01 fold enrichment (6-mer frequency, TF over GST control); in assay [10], 1.01 fold enrichment (6-mer frequency, TF over GST control); in assay [11], 1.09 fold enrichment (6-mer frequency, TF over GST control).

These data come from PMC7862700, “An all-to-all approach to the identification of sequence-specific readers for epigenetic DNA modifications on cytosine”.
